Unmarked numbers belong to inactive results. Results filed as inconclusive are left out. Calls of active or inactive are those of the source. Unless noted, calls follow the shape of the dose curve; as a rule, active = well fitted curve in the direction sought with a large enough effect; inconclusive = small, poorly fitted or top-dose-only effect, or another doubt; inactive = no such curve, though single readings can be large; an effect the other way counts as inactive or inconclusive.
Columns and labels:
[1] = biological target: Lysosomal acid glucosylceramidase (Homo sapiens) (UniProt P04062); assay: Glucocerebrosidase-p2 (AID 348; in the data active = potency below about 10 µM; also: potency is read from the fitted curve at half-maximal effect); conditions: purified GBA, blue fluorogenic substrate, 40 min
Lysosomal acid glucosylceramidase (Homo sapiens), sequence (P04062 whole entry, looked up): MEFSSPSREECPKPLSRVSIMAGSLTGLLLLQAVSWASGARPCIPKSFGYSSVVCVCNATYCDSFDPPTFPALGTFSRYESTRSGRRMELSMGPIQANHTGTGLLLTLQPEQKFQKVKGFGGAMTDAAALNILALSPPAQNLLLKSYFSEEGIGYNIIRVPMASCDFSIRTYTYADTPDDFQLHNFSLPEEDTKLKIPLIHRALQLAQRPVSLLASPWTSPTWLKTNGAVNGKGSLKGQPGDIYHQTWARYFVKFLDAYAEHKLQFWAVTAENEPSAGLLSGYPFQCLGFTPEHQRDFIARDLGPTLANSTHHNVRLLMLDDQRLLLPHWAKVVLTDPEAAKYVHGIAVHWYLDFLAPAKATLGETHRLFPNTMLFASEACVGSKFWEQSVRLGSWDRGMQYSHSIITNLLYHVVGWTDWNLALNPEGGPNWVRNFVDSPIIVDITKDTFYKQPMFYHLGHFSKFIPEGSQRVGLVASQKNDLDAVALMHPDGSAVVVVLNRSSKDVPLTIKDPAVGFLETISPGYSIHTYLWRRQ
Method in brief: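 Compounds titrated from 0.6 nM upwards against 0.2 nM enzyme in pH 5.9 citric acid/KH2PO4, taurocholate, tween-20; blue fluorogenic substrate 80 uM, 40 min room temperature, stopped and read Ex 365/Em 440 for AC50.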

[2] = AP1 Signaling Pathway (AID 357; active = well fitted curve in either direction with a large enough effect, not every such curve was filed as active;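 also: ME-180 reporter cells stimulated with EGF at its EC50 level; % is scaled to controls: 0 for no effect and ±100 for the full control effect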); conditions: ME-180 AP-1-bla reporter, EGF-induced, beta-lactamase ratio, 5 h; at 7.69 µM (top of the series) unless noted
Method in brief: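 Titration-series screen for positive or negative modulators of EC50 EGF-induced signaling in ME-180 cells carrying an AP-1-driven beta-lactamase reporter. After 5 hours at 37 degrees Celsius, CCF4 460nm/530nm emission ratio gave %Activity; AC50 values derived.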

[3] = biological target: Cytochrome P450 1A2 (Homo sapiens) (UniProt P05177); assay: p450-cyp1a2 (AID 410; calls by dose curve; also: potency is read from the fitted curve at half-maximal effect); conditions: recombinant CYP1A2, luciferin-ME demethylation, luminescence; series mostly up to 57 µM
Cytochrome P450 1A2 (Homo sapiens), sequence (P05177 whole entry, looked up): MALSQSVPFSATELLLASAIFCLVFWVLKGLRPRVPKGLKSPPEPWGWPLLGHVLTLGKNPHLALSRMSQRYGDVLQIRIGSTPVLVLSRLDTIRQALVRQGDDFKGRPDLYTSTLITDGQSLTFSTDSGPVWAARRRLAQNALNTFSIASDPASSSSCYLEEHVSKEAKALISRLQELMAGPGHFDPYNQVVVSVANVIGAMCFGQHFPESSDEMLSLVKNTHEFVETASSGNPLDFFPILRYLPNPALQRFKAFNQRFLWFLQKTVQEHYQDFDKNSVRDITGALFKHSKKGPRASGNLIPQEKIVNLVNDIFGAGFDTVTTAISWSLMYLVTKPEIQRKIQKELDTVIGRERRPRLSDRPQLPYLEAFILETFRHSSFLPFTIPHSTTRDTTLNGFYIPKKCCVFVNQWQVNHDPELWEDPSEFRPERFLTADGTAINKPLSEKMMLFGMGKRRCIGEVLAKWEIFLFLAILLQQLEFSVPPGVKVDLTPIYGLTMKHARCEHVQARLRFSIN
Method in brief: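 Luminescent readout of luciferin formed from Luciferin-ME by human CYP1A2; data normalized against complete inhibition by 57 uM furafylline. Enzyme 20nM, substrate 100uM at Km, 100mM KPO4 buffer, 60 min reaction at room temperature.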

[4] = NFAT Signaling Pathway (AID 444; active = well fitted curve in either direction with a large enough effect, not every such curve was filed as active;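 also: carbachol stimulus at about its EC50 of 1 µM final; % is scaled to controls: 0 for no effect and ±100 for the full control effect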); conditions: Jurkat NFAT-bla M1, carbachol, beta-lactamase ratio, 5 h; at 7.69 µM (top of the series) unless noted
Method in brief: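 Read-out: CCF4 FRET ratio (460 nm/530 nm) after 1 h RT dye loading, used for %activity and AC50 from titration series. Cells: Jurkat NFAT-β-lactamase/M1 line, treated with compound plus 1 uM carbachol for 5 h, 37 °C.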

[5] = biological target: Glucocorticoid receptor (Homo sapiens) (UniProt P04150); assay: GR-GFP Redistribution (AID 450;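 active = compounds whose dose series gives a full or clear partial fitted curve of increased nuclear translocation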; also: potency is read from the fitted curve at half-maximal effect); conditions: U2OS GR-GFP nuclear translocation, laser cytometry, 2 h
Glucocorticoid receptor (Homo sapiens), sequence (P04150 whole entry, looked up, the tested form may be a part): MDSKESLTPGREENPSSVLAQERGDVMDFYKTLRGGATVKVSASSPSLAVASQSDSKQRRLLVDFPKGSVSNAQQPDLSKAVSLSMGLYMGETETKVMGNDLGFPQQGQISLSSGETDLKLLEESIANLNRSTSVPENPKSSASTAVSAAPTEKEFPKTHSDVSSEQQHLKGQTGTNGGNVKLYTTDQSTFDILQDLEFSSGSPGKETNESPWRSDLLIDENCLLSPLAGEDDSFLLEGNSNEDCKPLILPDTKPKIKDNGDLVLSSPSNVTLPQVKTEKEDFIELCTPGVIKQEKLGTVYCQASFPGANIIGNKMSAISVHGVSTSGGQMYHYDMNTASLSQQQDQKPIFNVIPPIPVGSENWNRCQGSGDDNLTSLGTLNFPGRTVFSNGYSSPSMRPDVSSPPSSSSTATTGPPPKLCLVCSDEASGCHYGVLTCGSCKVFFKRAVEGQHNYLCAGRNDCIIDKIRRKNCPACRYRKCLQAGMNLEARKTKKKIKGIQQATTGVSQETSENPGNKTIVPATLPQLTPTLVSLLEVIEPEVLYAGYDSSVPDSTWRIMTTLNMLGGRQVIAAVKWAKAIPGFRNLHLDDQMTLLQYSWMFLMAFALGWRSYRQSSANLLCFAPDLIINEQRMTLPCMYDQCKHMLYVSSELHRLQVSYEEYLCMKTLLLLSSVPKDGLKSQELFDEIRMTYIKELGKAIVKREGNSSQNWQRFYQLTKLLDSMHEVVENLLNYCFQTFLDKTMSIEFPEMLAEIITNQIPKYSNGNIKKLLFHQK

[6] = biological target: Glucocorticoid receptor (Homo sapiens) (UniProt P04150); assay: GR-EFC Redistribution (AID 451; calls by dose curve; also: potency is read from the fitted curve at half-maximal effect); conditions: CHO-K1 GR-EFC translocation, beta-gal luminescence, 2 h
Method in brief: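 Translocation of GR-ED fusion to nuclear EA restores b-gal, read by luminescence after 1 h room-temperature detection. Engineered CHO-K1 biosensor cells, 1,000/well, exposed 2 h at 37 C to titrations up to 46 uM final.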

[7] = biological target: 3',5'-cyclic-AMP phosphodiesterase 4B (Homo sapiens) (UniProt Q07343); assay: qHTS Assay for Inhibitors of PDE-IV (AID 607; active = well fitted activation curve with a large enough effect in the main read-out, with a control signal flat, not every such curve was filed as active; also: % of control where 0% means no effect); conditions: HEK293 ACTOne CNG channel cells, membrane potential fluorescence; series mostly up to 22.9 µM
3',5'-cyclic-AMP phosphodiesterase 4B (Homo sapiens), sequence (Q07343 whole entry, looked up): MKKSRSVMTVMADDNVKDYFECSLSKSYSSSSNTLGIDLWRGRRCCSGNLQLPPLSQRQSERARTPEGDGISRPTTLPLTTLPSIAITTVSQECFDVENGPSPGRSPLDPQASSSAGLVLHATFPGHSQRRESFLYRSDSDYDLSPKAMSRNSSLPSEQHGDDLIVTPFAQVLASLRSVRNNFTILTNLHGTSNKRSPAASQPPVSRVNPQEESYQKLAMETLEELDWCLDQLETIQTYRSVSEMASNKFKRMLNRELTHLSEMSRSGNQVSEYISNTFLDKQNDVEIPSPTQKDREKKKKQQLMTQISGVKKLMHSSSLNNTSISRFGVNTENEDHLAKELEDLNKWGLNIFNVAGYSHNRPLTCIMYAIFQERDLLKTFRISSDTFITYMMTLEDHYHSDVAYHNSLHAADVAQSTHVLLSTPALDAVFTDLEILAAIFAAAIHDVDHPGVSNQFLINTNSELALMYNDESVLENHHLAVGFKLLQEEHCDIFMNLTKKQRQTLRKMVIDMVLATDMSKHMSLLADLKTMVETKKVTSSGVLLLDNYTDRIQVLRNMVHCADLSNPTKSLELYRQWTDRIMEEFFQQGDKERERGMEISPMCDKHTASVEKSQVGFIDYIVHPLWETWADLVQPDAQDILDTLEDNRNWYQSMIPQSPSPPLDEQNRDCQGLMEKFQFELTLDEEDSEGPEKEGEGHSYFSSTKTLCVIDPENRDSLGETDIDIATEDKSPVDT
Method in brief: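 The readout is membrane depolarisation from a cAMP-sensing CNG channel, detected with a potential dye at ex 535/em 590. Cells were HEK293-derived (endogenous PDE-IV) at 1000 cells/well, titrated up to 22.9 uM final.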

[8] = biological target: Cytochrome P450 3A4 (Homo sapiens) (UniProt P08684); assay: qHTS Assay for Activators of Cytochrome P450 3A4 (AID 885); conditions: recombinant CYP3A4, Luciferin-PPXE luminescence, 60 min; series mostly up to 57.1 µM; also: nearly all actives have a fitted effect of over 65% in size
Cytochrome P450 3A4 (Homo sapiens), sequence (P08684 whole entry, looked up): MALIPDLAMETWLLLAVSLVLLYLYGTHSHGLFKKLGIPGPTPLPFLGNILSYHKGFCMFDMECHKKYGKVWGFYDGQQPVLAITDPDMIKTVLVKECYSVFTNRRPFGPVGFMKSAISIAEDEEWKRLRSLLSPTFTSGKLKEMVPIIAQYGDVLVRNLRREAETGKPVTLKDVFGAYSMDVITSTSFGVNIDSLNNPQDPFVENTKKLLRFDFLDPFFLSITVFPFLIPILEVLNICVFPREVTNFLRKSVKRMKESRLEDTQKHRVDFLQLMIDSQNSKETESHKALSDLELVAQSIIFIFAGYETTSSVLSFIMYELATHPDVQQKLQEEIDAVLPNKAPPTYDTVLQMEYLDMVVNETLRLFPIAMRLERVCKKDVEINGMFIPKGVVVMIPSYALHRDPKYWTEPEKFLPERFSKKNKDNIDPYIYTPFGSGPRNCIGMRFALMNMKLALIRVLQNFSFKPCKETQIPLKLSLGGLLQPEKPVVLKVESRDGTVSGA
Method in brief: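 Steps: enzyme/substrate mix dispensed; compound added, 10 min RT; NADPH regeneration solution added, 60 min RT; luciferin detection buffer stops reaction; 20 min later luminescence measured.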

[9] = qHTS Assay for Identification of Small Molecule Agonists for Hypoxia Response Element Signaling Pathway (AID 914; active = well fitted activation curve with a large enough effect in the signal ratio, with a control signal flat, not every such curve was filed as active; the % refers to the signal ratio; also: potency is read from the fitted curve at half-maximal effect); conditions: ME-180 HRE-bla reporter, beta-lactamase ratio, CoCl2, 17 h; activation: active compounds read high
Method in brief: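 Reporter activity (beta-lactamase, CCF4 460nm/530nm ratio) in HRE-bla ME-180 cells is recorded after 17 h compound exposure with EC50 CoCl2 at 37 degrees Celsius. AC50 values come from titration data.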

[10] = biological target: Dual specificity protein kinase CLK4 (Homo sapiens) (UniProt Q9HAZ1); assay: qHTS Assay for Inhibitors of CDC-like Kinase 4 (Kinase-Glo Assay) (AID 1770); conditions: recombinant Clk4, Kinase-Glo ATP depletion luminescence; series mostly up to 66.7 µM; also: nearly all actives have a fitted effect of over 65% in size; also: potency is read from the fitted curve at half-maximal effect
Dual specificity protein kinase CLK4 (Homo sapiens), sequence (Q9HAZ1 whole entry, looked up): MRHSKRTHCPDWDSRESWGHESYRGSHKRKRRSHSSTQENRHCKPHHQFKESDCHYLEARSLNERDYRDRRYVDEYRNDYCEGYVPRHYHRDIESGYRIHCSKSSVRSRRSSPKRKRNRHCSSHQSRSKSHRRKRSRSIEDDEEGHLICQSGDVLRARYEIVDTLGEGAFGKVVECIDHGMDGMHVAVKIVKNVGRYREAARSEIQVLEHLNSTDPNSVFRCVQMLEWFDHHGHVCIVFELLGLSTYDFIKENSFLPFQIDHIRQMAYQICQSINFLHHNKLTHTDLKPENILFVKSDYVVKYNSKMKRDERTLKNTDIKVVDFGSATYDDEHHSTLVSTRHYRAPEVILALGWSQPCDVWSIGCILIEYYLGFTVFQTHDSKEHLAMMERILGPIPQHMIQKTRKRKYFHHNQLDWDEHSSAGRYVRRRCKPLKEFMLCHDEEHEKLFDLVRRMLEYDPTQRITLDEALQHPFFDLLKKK
Method in brief: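 Recombinant human Clk4 (25 nM) phosphorylated RS repeat peptide (100 uM) with 1 uM ATP in Tris pH 7.5/MgCl2/EGTA/DTT/Triton buffer for 4.5 h at room temperature. Residual ATP was quantified by Kinase-Glo luciferase luminescence.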

[11] = biological target: Dual specificity protein kinase CLK4 (Homo sapiens) (UniProt Q9HAZ1); assay: qHTS Assay for Inhibitors of CDC-like Kinase 4 (ADP-Glo Assay) (AID 1771); conditions: recombinant CLK4, ADP-Glo luminescence; series mostly up to 80 µM; also: nearly all actives have a fitted effect of over 70% in size; also: potency is read from the fitted curve at half-maximal effect
Method in brief: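 Luminescence from ADP-Glo reports ADP produced by 25 nM Clk4 acting on 100 uM RS repeat peptide with 1 uM ATP over 1 hr at room temperature; residual ATP is depleted before ADP is converted to ATP for detection.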

[12] = biological target: Dual specificity protein kinase CLK4 (Homo sapiens) (UniProt Q9HAZ1); assay: qHTS Assay for Inhibitors of CDC-like Kinase 4 (ADP-FP Assay) (AID 1795); conditions: Transcreener ADP fluorescence polarization; series mostly up to 50 µM; also: % is scaled to controls: 0 for no effect and ±100 for the full control effect; nearly all actives have a fitted effect of over 60% in size
Method in brief: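 Recombinant human Clk4 (6.25 nM) phosphorylated RS repeat peptide (100 uM) with 1 uM ATP in Tris pH 7.5/MgCl2/EGTA/DTT/Triton buffer for one hour. ADP was quantified by Transcreener competitive fluorescence polarization against an ADP calibration curve.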

[13] = biological target: Ubiquitin carboxyl-terminal hydrolase 1 (Homo sapiens) (UniProt O94782); assay: Inhibitors of USP1/UAF1: Pilot qHTS (AID 504865); conditions: purified USP1/UAF1, Ub-rhodamine cleavage fluorescence; series mostly up to 54.9 µM; also: nearly all actives have a fitted effect of over 35% in size; also: potency is read from the fitted curve at half-maximal effect
Ubiquitin carboxyl-terminal hydrolase 1 (Homo sapiens), sequence (O94782 whole entry, looked up): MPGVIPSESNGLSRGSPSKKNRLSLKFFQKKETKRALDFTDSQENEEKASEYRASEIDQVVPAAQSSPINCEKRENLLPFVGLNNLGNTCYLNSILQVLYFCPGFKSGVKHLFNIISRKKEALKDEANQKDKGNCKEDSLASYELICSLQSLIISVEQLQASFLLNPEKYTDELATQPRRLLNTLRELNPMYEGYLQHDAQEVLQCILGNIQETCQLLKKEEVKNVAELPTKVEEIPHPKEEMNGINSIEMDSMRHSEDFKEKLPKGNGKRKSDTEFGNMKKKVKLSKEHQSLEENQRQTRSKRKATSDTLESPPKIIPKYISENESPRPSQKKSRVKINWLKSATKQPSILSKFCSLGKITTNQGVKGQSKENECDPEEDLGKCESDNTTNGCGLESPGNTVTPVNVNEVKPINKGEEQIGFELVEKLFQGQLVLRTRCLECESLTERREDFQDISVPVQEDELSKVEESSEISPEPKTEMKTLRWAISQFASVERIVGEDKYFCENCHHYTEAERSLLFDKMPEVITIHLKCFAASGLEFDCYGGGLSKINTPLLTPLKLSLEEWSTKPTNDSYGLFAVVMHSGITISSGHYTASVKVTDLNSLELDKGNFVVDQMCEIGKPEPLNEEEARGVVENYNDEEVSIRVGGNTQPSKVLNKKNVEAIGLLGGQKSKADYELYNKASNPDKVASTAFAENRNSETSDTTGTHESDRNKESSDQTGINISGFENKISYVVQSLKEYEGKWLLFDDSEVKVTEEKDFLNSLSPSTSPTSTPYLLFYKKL
Method in brief: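 USP1/UAF1 complex (1nM) preincubated with compound 15 min at room temperature, then Ub-Rho substrate (150nM final) added. Fluorescence read kinetically at 480/540 nm, 6 reads every 60 seconds. Buffer: 50mM HEPES pH 7.8, 0.5mM EDTA, 0.1 mg/ml BSA, 1mM TCEP, 0.01% Tween-20.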

[14] = Primary qHTS for small molecule stabilizers of the endoplasmic reticulum resident proteome: Secreted ER Calcium Modulated Protein (SERCaMP) assay (AID 1508630); conditions: SH-SY5Y GLuc-SERCaMP (Gaussia luciferase released on ER calcium loss) secretion, thapsigargin, luminescence; series mostly up to 38.4 µM; also: % is scaled to controls: 0 for no effect and ±100 for the full control effect
Method in brief: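 GLuc-SERCaMP-expressing SH-SY5Y cells, pretreated 16 h with compound, are challenged with thapsigargin to empty ER calcium stores; after 4 h, coelenterazine is added directly to the medium and luminescence is imaged.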

[15] = Stat Signaling Pathway (AID 446; active = well fitted curve in either direction with a large enough effect, not every such curve was filed as active;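 also: ME-180 cervical cancer cells given 40 pM IL-6 alongside compound; SIE-controlled beta-lactamase reporter measured as 460/530 nm FRET emission ratio; % is scaled to controls: 0 for no effect and ±100 for the full control effect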); conditions: ME-180 SIE beta-lactamase reporter, IL-6 stimulated, 5 h; at 7.69 µM (top of the series) unless noted
Method in brief: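 Screening format detects activators and inhibitors alike: ME-180 SIE-bla cells stimulated at 40 pM IL-6 for 5 hrs with compound, then dual-emission beta-lactamase read at 405 nm excitation.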

[16] = biological target: Mitogen-activated protein kinase 10 (Mus musculus) (UniProt Q61831); assay: JNK3 AlphaScreen Assay (AID 530; active = well fitted curve in either direction with a large enough effect, not every such curve was filed as active); conditions: JNK3 lysate, c-Jun phosphorylation; series mostly up to 57.1 µM
Method in brief: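 Compound titrations were preincubated 15 minutes at room temperature with substrate, antibody and pre-activated JNK3-containing HepG2 lysate. Reactions were started with 10 uM ATP and stopped with EDTA-containing bead buffer for AlphaScreen detection.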

[17] = biological target: Cytochrome P450 2C9 (Homo sapiens) (UniProt P11712); assay: qHTS Assay for Inhibitors and Substrates of Cytochrome P450 2C9 (AID 883); conditions: recombinant CYP2C9, luciferin-H luminescence, 60 min; series mostly up to 57.1 µM; also: % is scaled to controls: 0 for no effect and ±100 for the full control effect; nearly all actives have a fitted effect of over 60% in size
Cytochrome P450 2C9 (Homo sapiens), sequence (P11712 whole entry, looked up): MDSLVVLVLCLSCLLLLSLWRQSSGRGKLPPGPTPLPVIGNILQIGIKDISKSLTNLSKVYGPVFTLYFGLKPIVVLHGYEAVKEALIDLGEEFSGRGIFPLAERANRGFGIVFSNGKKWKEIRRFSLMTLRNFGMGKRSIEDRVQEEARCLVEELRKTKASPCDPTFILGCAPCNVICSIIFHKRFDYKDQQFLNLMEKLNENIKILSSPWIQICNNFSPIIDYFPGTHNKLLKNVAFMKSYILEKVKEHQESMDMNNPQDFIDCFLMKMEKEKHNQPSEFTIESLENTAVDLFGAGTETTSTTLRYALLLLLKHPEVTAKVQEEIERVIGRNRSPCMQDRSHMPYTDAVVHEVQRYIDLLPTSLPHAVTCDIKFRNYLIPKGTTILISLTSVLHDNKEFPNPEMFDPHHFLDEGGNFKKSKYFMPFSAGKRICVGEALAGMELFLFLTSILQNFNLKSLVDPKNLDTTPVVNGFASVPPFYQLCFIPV
Method in brief: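 Luminescent read-out of deoxyluciferin hydroxylation, normalized to 57uM sulphaphenazole (AC100). Reaction: 10nM enzyme, 100uM Luciferin-H (equal to KM), 25mM KPO4, 10 min compound preincubation, then 60 min with NADPH regeneration, both at 37C.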

[18] = biological target: Cytochrome P450 3A4 (Homo sapiens) (UniProt P08684); assay: qHTS Assay for Inhibitors and Substrates of Cytochrome P450 3A4 (AID 884); conditions: recombinant CYP3A4, Luciferin-PPXE luminescence; series mostly up to 57.1 µM; also: % is scaled to controls: 0 for no effect and ±100 for the full control effect; nearly all actives have a fitted effect of over 50% in size
Method in brief: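 20 nM human CYP3A4 with 25 uM Luciferin-PPXE (at KM) in 200 mM KPO4, preincubated 10 min with compound; NADPH regeneration started a 60 min RT reaction. Luciferin detected by luminescence, normalized to 57 uM ketoconazole as full inhibition.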

[19] = biological target: Cytochrome P450 2C19 (Homo sapiens) (UniProt P33261); assay: qHTS Assay for Inhibitors and Substrates of Cytochrome P450 2C19 (AID 899); conditions: recombinant CYP2C19, luciferin-H EGE luminescence; series mostly up to 57.1 µM; also: potency is read from the fitted curve at half-maximal effect; nearly all actives have a fitted effect of over 60% in size
Method in brief: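 Luminescence readout of luciferin formed from 10uM Luciferin-H EGE (KM level) by 5 nM CYP2C19 in 50mM KPO4. 60 min NADPH-driven reaction at 37C after 10 min compound preincubation; data scaled to 57uM ketoconazole inhibition.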

SMILES	Potency [1] [µM]	activity change, negative = inhibition [2] [%]	Potency [3]	activity change, negative = inhibition [4] [%]	Potency [5] [µM]	Potency [6] [µM]	Potency [7]	Potency [8]	Potency [9]	Potency [10]	Potency [11]	Potency [12]	Potency [13]	outcome [14]	activity, negative = inhibition [15] [%]	Potency [16]	activity change, negative = inhibition [17]	Potency [18]	Potency [19]
Cn1cc(-c2nc3cnc(N4CCNCC4)nc3n(-c3ccccc3)c2=O)c2ccccc21	> 11.4	22.4	15.8 µM (active)	24.6	> 9.22	> 46	inactive	inactive	3.98 µM (active)	inactive	inactive	inactive	inactive	inactive					
CNc1nc(-c2c(C)noc2C)nc2ccccc12	> 11.4	5.72	0.0501 µM (active)	8.72	> 46	> 46	inactive	inactive		17.8 µM (active)	20 µM (active)	inactive		inactive	-5.04	inactive	37.6% [at 2.29 µM]		
COc1ccccc1CNc1cc(-c2ccccc2C(F)(F)F)ncn1	> 11.4	-11.1	15.8 µM (active)	-8.05		> 46	inactive			inactive	inactive	inactive	inactive	inactive	9.59	inactive	8.84% [at 2.29 µM]	inactive	1 µM (active)
COc1ccc(-n2c(=O)c(-c3cccc(Cl)c3)nc3cncnc32)cc1	> 11.4	-20.5	1 µM (active)	-14.1		> 46	inactive	inactive		inactive	inactive	inactive	inactive	inactive	-4.36	inactive			
COc1cccc(Nc2ncc3nc(-c4cccs4)c(=O)n(Cc4cccs4)c3n2)c1	> 11.4	-19.6	2 µM (active)		> 9.22	> 46	inactive			inactive	inactive	inactive	20 µM (active)	inactive	-4.04	inactive			
COc1ccccc1-c1nc(NCc2cccnc2)c2ccccc2n1	> 11.4	10.5	0.794 µM (active)	-29.2	> 46	> 46	inactive	inactive		inactive	inactive	inactive		inactive	12.9	inactive			

From PubChem BioAssay (NCATS)
